Results filed as inconclusive are left out. The source made the active and inactive calls. Calls come from the whole dose curve; as a rule, active = well fitted curve in the direction sought with a large enough effect; inconclusive = small, poorly fitted or top-dose-only effect, or another doubt; inactive = no such curve, though single readings can be large; an effect the other way counts as inactive or inconclusive.
How the values were obtained:
[1] = Quantitative High-Throughput drug screen in 47 multiple myeloma cell lines against the NCATS MIPE library collection: FR4_PLB cell viability assay (AID 1918924; note: nearly all actives have a fitted effect of over 35% in size)
Procedure, shortened: (§1)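 Myeloma cell lines, 500 cells per well, exposed to MIPE 4.0 library compounds for 48 h at 37C, 5% CO2. Viability from ATP by CellTiter-Glo luminescence; normalised to DMSO (100%) and media-only (0%) wells.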

[2] = Quantitative High-Throughput drug screen in 47 multiple myeloma cell lines against the NCATS MIPE library collection: Delta47_JCRB cell viability assay (AID 1918925; note: nearly all actives have a fitted effect of over 45% in size)
Procedure, shortened: as §1

[3] = Quantitative High-Throughput drug screen in 47 multiple myeloma cell lines against the NCATS MIPE library collection: EJM_DSMZ cell viability assay (AID 1918926; note: nearly all actives have a fitted effect of over 30% in size)
Procedure, shortened: as §1

[4] = Quantitative High-Throughput drug screen in 47 multiple myeloma cell lines against the NCATS MIPE library collection: ARP1_JJKsccF8 cell viability assay (AID 1918928; note: nearly all actives have a fitted effect of over 40% in size)
Procedure, shortened: (§2)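 Here, 48 h treatment with MIPE 4.0 agents at 37 °C preceded an ATP luminescence read. Plating density was 500 cells per well.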

[5] = Quantitative High-Throughput drug screen in 47 multiple myeloma cell lines against the NCATS MIPE library collection: JIM1_ECACC cell viability assay (AID 1918964)
Procedure, shortened: as §1

[6] = Quantitative High-Throughput drug screen in 47 multiple myeloma cell lines against the NCATS MIPE library collection: Karpas25_ECACC cell viability assay (AID 1918968; note: nearly all actives have a fitted effect of over 35% in size)
Procedure, shortened: as §1

[7] = Quantitative High-Throughput drug screen in 47 multiple myeloma cell lines against the NCATS MIPE library collection: KMS27_JCRB cell viability assay (AID 1918970); note: nearly all actives have a fitted effect of over 30% in size
Procedure, shortened: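 Luminescent ATP read-out (CellTiter-Glo, 5 min at room temperature) after 48 h compound exposure of 500 KMS27_JCRB cells per well; DMSO wells define full viability and media-only wells zero.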

[8] = Quantitative High-Throughput drug screen in 47 multiple myeloma cell lines against the NCATS MIPE library collection: Karpas620_DSMZ cell viability assay (AID 1918959); note: nearly all actives have a fitted effect of over 30% in size
Procedure, shortened: as §1

[9] = Quantitative High-Throughput drug screen in 47 multiple myeloma cell lines against the NCATS MIPE library collection: INA6_PLB cell viability assay (AID 1918965; note: nearly all actives have a fitted effect of over 55% in size)
Procedure, shortened: as §1

[10] = Quantitative High-Throughput drug screen in 47 multiple myeloma cell lines against the NCATS MIPE library collection: JJN3_DSMZ cell viability assay (AID 1918966; note: nearly all actives have a fitted effect of over 50% in size)
Procedure, shortened: as §1

[11] = Quantitative High-Throughput drug screen in 47 multiple myeloma cell lines against the NCATS MIPE library collection: H1112_PLB cell viability assay (AID 1918967; note: nearly all actives have a fitted effect of over 30% in size)
Procedure, shortened: as §1

[12] = Quantitative High-Throughput drug screen in 47 multiple myeloma cell lines against the NCATS MIPE library collection: KMS12BM_JCRB cell viability assay (AID 1918971); note: nearly all actives have a fitted effect of over 35% in size
Procedure, shortened: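 Inhibition of cell viability is measured here. Each line was plated at 500 cells per well, treated with MIPE 4.0 drugs, kept 48 hours at 37C, then assayed for ATP content by CellTiter-Glo luminescence.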

[13] = Quantitative High-Throughput drug screen in 47 multiple myeloma cell lines against the NCATS MIPE library collection: AMO1_DSMZ cell viability assay (AID 1918927; note: nearly all actives have a fitted effect of over 30% in size)
Procedure, shortened: as §1

[14] = Quantitative High-Throughput drug screen in 47 multiple myeloma cell lines against the NCATS MIPE library collection: ARD_JJKsccE7 cell viability assay (AID 1918929)
Procedure, shortened: as §1

[15] = Quantitative High-Throughput drug screen in 47 multiple myeloma cell lines against the NCATS MIPE library collection: Karpas417_ECACC cell viability assay (AID 1918961); details: Karpas417 myeloma viability, CellTiter-Glo ATP luminescence, 48 h; viability (% of DMSO): at 45.8 µM (top of the series)
Procedure, shortened: as §1

[16] = Quantitative High-Throughput drug screen in 47 multiple myeloma cell lines against the NCATS MIPE library collection: JIM3_ECACC cell viability assay (AID 1918963; note: nearly all actives have a fitted effect of over 35% in size)
Procedure, shortened: as §1

[17] = Quantitative High-Throughput drug screen in 47 multiple myeloma cell lines against the NCATS MIPE library collection: KMS12PE_JCRB cell viability assay (AID 1918972); note: nearly all actives have a fitted effect of over 30% in size
Procedure, shortened: as §1

[18] = Quantitative High-Throughput drug screen in 47 multiple myeloma cell lines against the NCATS MIPE library collection: KMM1_JCRB cell viability assay (AID 1918960); note: nearly all actives have a fitted effect of over 30% in size
Procedure, shortened: as §2

Measured: Potency
Potency is the fitted concentration of half-maximal effect.

Nc1nnc(-c2cccc(Cl)c2Cl)c(N)n1
active: [2] 23.5 µM | [6] 20.9 µM
inactive: [1] | [3] | [4] | [5] | [7]

CN(Cc1cnc2nc(N)nc(N)c2n1)c1ccc(C(=O)N[C@@H](CCC(=O)O)C(=O)O)cc1
inactive: [8]
active: [1] 37.2 µM | [4] 0.0332 µM | [5] 0.0264 µM | [9] 0.0372 µM | [10] 0.0469 µM | [11] 0.0662 µM | [6] 1.18 µM | [7] 0.0296 µM | [12] 6.62 µM

COc1ccc(C2CNC(=O)C2)cc1OC1CCCC1 (stereo not drawn)
not listed: [2] | [6] | [9] | [10] | [18]
inactive: all other assays above

CC(C)NCC(O)COc1ccc(CCOCC2CC2)cc1 (stereo not drawn)
not listed: [3] | [4] | [10] | [12] | [13] | [14]
inactive: all other assays above

C[C@](N)(Cc1ccc(O)c(O)c1)C(=O)O
inactive: [1] | [14] | [8] | [7] | [17]
active: [10] 18.7 µM | [6] 20.9 µM

CC(CCc1ccc(O)cc1)NCCc1ccc(O)c(O)c1 (stereo not drawn)
active: [1] 23.5 µM | [3] 20.9 µM | [4] 20.9 µM | [14] 16.6 µM | [8] 13.2 µM | [18] 29.6 µM | [9] 18.7 µM | [10] 14.8 µM | [6] 18.7 µM | [7] 18.7 µM | [12] 14.8 µM | [17] 20.9 µM

Nc1ccn([C@H]2CC[C@@H](CO)O2)c(=O)n1
inactive: [1] | [2] | [4] | [14] | [8] | [18] | [15] | [11] | [17]
active: [16] 26.4 µM

CC(C(=O)O)c1cccc(C(=O)c2ccccc2)c1 (stereo not drawn)
active: [2] 20.9 µM | [11] 18.7 µM | [6] 13.2 µM
inactive: [1] | [18] | [17]

CN1CCN(C2=Nc3cc(Cl)ccc3Nc3ccccc32)CC1
inactive: [1] | [3] | [4] | [5] | [7] | [12]
active: [2] 20.9 µM | [18] 16.6 µM | [6] 26.4 µM

NC12CC3CC(CC(C3)C1)C2
inactive: [1] | [16] | [10] | [12]
active: [2] 16.6 µM | [9] 26.4 µM | [6] 0.118 µM

O=C(CCCN1CCC(O)(c2ccc(Cl)cc2)CC1)c1ccc(F)cc1
inactive: [1] | [3] | [11] | [12]
active: [13] 20.9 µM | [4] 23.5 µM | [14] 16.6 µM | [8] 20.9 µM | [9] 18.7 µM | [6] 2.96 µM

C[C@H]1c2cccc(O)c2C(O)=C2C(=O)[C@]3(O)C(O)=C(C(N)=O)C(=O)[C@@H](N(C)C)[C@@H]3[C@@H](O)[C@@H]21
active: [1] 26.4 µM | [2] 23.5 µM | [9] 37.2 µM | [6] 16.6 µM | [17] 29.6 µM
inactive: [13] | [7]

C[C@@H]1CC(=O)NN=C1c1ccc(NN=C(C#N)C#N)cc1
inactive: [13] | [14] | [8] | [18] | [5] | [7] | [17]
active: [1] 23.5 µM | [2] 18.7 µM | [4] 23.5 µM | [16] 20.9 µM | [9] 18.7 µM | [10] 20.9 µM | [11] 20.9 µM | [6] 18.7 µM | [12] 18.7 µM

CN(C)C(=N)N=C(N)N
inactive: [1] | [2] | [3] | [14] | [18] | [9] | [11] | [6] | [7] | [17]

COc1ccccc1OCC(O)CN1CCN(CC(=O)Nc2c(C)cccc2C)CC1 (stereo not drawn)
not listed: [2] | [6] | [8] | [10] | [15]
inactive: all other assays above

COc1ccc2c(c1)c(CC(=O)O)c(C)n2C(=O)c1ccc(Cl)cc1
active: [2] 16.6 µM | [9] 16.6 µM | [6] 20.9 µM
inactive: [1] | [4] | [8] | [18] | [16]

CC1(C)O[C@H]2CC(=O)OC[C@]23[C@H]2CC[C@@]4(C)[C@H](c5ccoc5)OC(=O)[C@H]5O[C@]54[C@]2(C)C(=O)C[C@@H]13
not listed: [2] | [9] | [10] | [15]
inactive: all other assays above

CCCCc1oc2ccccc2c1C(=O)c1cc(I)c(OCCN(CC)CC)c(I)c1
active: [1] 26.4 µM | [2] 13.2 µM | [14] 18.7 µM | [18] 6.62 µM | [15] 13.2 µM | [5] 18.7 µM | [9] 16.6 µM | [10] 18.7 µM | [6] 5.9 µM | [7] 6.62 µM | [12] 18.7 µM | [17] 26.4 µM

Reference: PubChem BioAssay (NCATS)
